From PubChem BioAssay (EPA / NIEHS)
Records with an inconclusive call do not appear. Active and inactive are the calls of the source. The calls were made as follows: active = hit-call score of the fitted dose curve at least 0.9, where 1 is the maximum; inconclusive = response in the unintended direction; inactive = score below 0.9.

How the values were obtained:
[1] = biological target: Cellular tumor antigen p53 (Homo sapiens) (UniProt P04637); experiment: TOX21_p53_BLA_p2_ratio: Tox21 HCT-116 p53 Agonism Beta-lactamase Assay, Ratio, Phase 2 (AID 2283592)
Method in brief: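 An inducible beta-lactamase reporter in HCT116 cells signals p53 pathway activation. After 16 h chemical exposure at 37C, cells load CCF4-AM substrate for 2 h at room temperature; activity is the cleaved/uncleaved emission ratio relative to DMSO.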

[2] = TOX21_p53_BLA_p3_viability: Viability Assessment in the Tox21 HCT-116 p53 Agonism Beta-lactamase Assay, Phase 3 (AID 2283593);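 also: cells exposed to compound for 16 h before reading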
Method in brief: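 Cellular ATP was quantified by CellTiter-Glo luminescence, read after 30 min at room temperature. Beforehand, HCT116 cells (4000/well) received compound 5 h post-seeding, 217-fold diluted from DMSO, then incubated 16 h at 37C.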

[3] = biological target: Cellular tumor antigen p53 (Homo sapiens) (UniProt P04637); experiment: TOX21_p53_BLA_p3_ratio: Tox21 HCT-116 p53 Agonism Beta-lactamase Assay, Ratio, Phase 3 (AID 2283596)
Method in brief: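 HCT116 p53-bla cells (4000/well) given compound in DMSO (217-fold dilution) after 5 h, incubated 16 h at 37C. CCF4-AM substrate 2 h at room temperature; 460/530 nm emission ratio, gain fitted against DMSO.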

[4] = TOX21_p53_BLA_p4_viability: Viability Assessment in the Tox21 HCT-116 p53 Agonism Beta-lactamase Assay, Phase 4 (AID 2283597);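 also: hits lower the luminescence signal meaning cytotoxicity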
Method in brief: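 Compound exposure of HCT116 cells lasts 16 h at 37C, 5% CO2, with DMSO stocks diluted 217-fold. Cellular ATP is then quantified by CellTiter-Glo luminescence after 30 min at room temperature.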

[5] = biological target: Cellular tumor antigen p53 (Homo sapiens) (UniProt P04637); experiment: TOX21_p53_BLA_p5_ratio: Tox21 HCT-116 p53 Agonism Beta-lactamase Assay, Ratio, Phase 5 (AID 2283599)
Method in brief: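 Beta-lactamase reporter ratio (blue 460 nm over green 530 nm, 405 nm excitation) after 2 h CCF4-AM loading, in HCT-116 cells exposed 16 h at 37 C to compounds pinned at 217-fold dilution. Increases relative to DMSO baseline scored.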

[6] = TOX21_p53_BLA_p5_viability: Viability Assessment in the Tox21 HCT-116 p53 Agonism Beta-lactamase Assay, Phase 5 (AID 2283600)
Method in brief: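 Counter-readout for cytotoxicity: ATP-dependent luminescence from CellTiter-Glo, read in the beta-lactamase wells after 30 min at RT, following a 16 h compound exposure at 37C.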

[7] = biological target: Cellular tumor antigen p53 (Homo sapiens) (UniProt P04637); experiment: TOX21_p53_BLA_p4_ratio: Tox21 HCT-116 p53 Agonism Beta-lactamase Assay, Ratio, Phase 4 (AID 2283601)
Method in brief: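 Signal is the blue/green (460nm/530nm) ratio of cleaved versus uncleaved CCF4-AM substrate, read after 2 h substrate loading. Cells were HCT116 carrying the p53-responsive beta-lactamase reporter, dosed 16 h at 37C, 5% CO2; CellTiter-Glo measured in parallel.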

Measured: AC50

Sequence of Cellular tumor antigen p53 (Homo sapiens) (P04637 whole entry, looked up): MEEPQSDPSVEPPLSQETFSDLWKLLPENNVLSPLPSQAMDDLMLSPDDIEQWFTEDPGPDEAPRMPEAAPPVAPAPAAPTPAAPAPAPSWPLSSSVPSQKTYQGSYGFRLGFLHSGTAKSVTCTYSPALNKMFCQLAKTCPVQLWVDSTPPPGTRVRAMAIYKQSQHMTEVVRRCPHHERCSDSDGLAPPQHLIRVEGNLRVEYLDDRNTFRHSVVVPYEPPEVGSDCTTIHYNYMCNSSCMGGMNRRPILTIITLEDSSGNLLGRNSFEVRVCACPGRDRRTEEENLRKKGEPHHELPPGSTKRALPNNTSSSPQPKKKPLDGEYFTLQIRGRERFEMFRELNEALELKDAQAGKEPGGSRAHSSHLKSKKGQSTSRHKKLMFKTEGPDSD

S=C(SSC(=S)N1CCCCC1)N1CCCCC1
inactive: all assays above

O=[N+]([O-])c1cc(I)c(O)c(I)c1
active: [1] 17.7 µM | [2] 5.69 µM | [3] 2.65 µM | [4] 11.3 µM | [5] 24.2 µM | [6] 11 µM | [7] 18 µM

ClCOCCl
not listed: [4] | [7]
inactive: all other assays above
